This is an account of results in PubChem BioAssay (Tox21).

A short description of test [1]: qHTS assay to identify small molecule antagonists of the estrogen related receptor (ERR) signaling pathway - cell viability counter screen (AID 1224818). Further: potency means the concentration at half of the fitted maximal effect.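 Further: viability measured after 17.5 h of compound exposure.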 In outline:
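Cells carrying the ERR pathway reporter were seeded and incubated for 6 hours before compound addition. After a 17.5-hour exposure at 37 C, live-cell protease activity was measured by CellTiter-Fluor fluorescence following 30 minutes of incubation.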

A short description of test [2]: qHTS assay to identify small molecule agonists of the estrogen related receptor (ERR) signaling pathway (AID 1224820). In outline: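 Quantitative HTS of the LOPAC library used NTP ERR reporter cells treated 18 h at 37 C. Signal is luminescence after One-Glo addition and a 30 min room-temperature incubation.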
In general terms: Quantitative high-throughput screening tests each substance at several concentrations.

A short description of test [3]: qHTS assay to identify small molecule antagonists of the estrogen related receptor signaling pathway with the pleiotropic PPARgamma coactivator (PGC) cell viability counter screen (AID 1224822; further: potency means the concentration at half of the fitted maximal effect). In outline: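 Seed PGC/ERR cells (2,000/well); incubate 6 h at 37 C/5% CO2; pin-transfer compounds in DMSO; incubate 17.5 h at 37 C; add CellTiter-Fluor; after 30 min read fluorescence.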

Test [4] in a line: qHTS assay to identify small molecule agonists of the estrogen related receptor signaling pathway with the pleiotropic PPARgamma coactivator (PGC) (AID 1224823). An outline of the steps:
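Cell-based luciferase assay in the NTP-supplied PGC/ERR line, 2,000 cells/well; 18 h compound exposure at 37 C, luminescence after One-Glo.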

The test system of test [5] is estrogen-related receptor alpha (ERRalpha) with PGC-1alpha coactivator, human. Description: qHTS assay to identify small molecule antagonists of the estrogen related receptor signaling pathway with the pleiotropic PPARgamma coactivator (PGC) (AID 1224821; calls by dose curve;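 further: series mostly up to about 46 µM; lower luminescence signal means antagonism of PGC/ERR signalling; nearly all actives have a fitted effect of over 50% in size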). In outline:
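Quantitative HTS for antagonism: PGC/ERR cells received compounds after 6 h attachment and were incubated 18 h at 37 C, with luminescence (One-Glo) as the endpoint.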

Records with an inconclusive call do not appear. Unmarked numbers belong to inactive results. The source made the active and inactive calls. Unless noted, the call rests on the fitted dose curve; in most records, active means well fitted curve in the direction sought with a large enough effect in the repeat runs; inconclusive means weak or mixed curves; inactive means no such curve, though single readings can be large; an effect the other way counts as inactive or inconclusive.

For the compound `Ic1ccccc1CNC1C2CCN(CC2)C1C(c1ccccc1)c1ccccc1` (stereo not given), the Potency in test [1] and in test [3] was 19.6 µM (active) each time. In addition, the Potency entry in test [2] and in test [4] was “inactive” each time.

For `[Cl-].[Cl][Pt].[NH2-].[NH2-].c1ccncc1`, the Potency entry in test [1] and in test [3] was “inactive” throughout.

On to `NC(CCP(=O)(O)O)C(=O)O` (stereo not given), for which the Potency result in test [1], in test [2], in test [5], in test [3] and in test [4] was “inactive” each time.

Take `CCCC[N+]1(C)C2CC(OC(=O)[C@H](CO)c3ccccc3)CC1C1OC12` (stereo not given in full): the Potency result in test [1] and in test [3] was “inactive” in each case.

On to `CN1CC[C@@]2(C)c3cc(OC(=O)Nc4ccccc4)ccc3N(C)[C@@H]12`, for which the Potency result in test [1], in test [5] and in test [4] was “inactive” in each case.

As to `CC[C@@]1(O)C(=O)OCc2c1cc1n(c2=O)Cc2cc3ccccc3nc2-1`, the Potency result in test [1], in test [2], in test [3] and in test [4] was “inactive” in each case.
